Results reported in PubChem BioAssay (NCATS).
Results filed as inconclusive are left out. Active and inactive are the calls of the source. Unless noted, the call rests on the fitted dose curve; in most records, active means well fitted curve in the direction sought with a large enough effect; inconclusive means small, poorly fitted or top-dose-only effect, or another doubt; inactive means no such curve, though single readings can be large; an effect the other way counts as inactive or inconclusive. Where a SMILES comes first, the peptide text is derived from it. [ ]: non-standard residue; d: D form.

Columns and labels:
[1] = qHTS to identify inhibitors of the type 1 interferon - major histocompatibility complex class I in skeletal muscle: primary screen against the NCATS Mechanism Interrogation Plate v5.0 (MIPE) Libary (AID 1347411); conditions: iHSKM cells + IFN-b, HiBiT-tagged MHC-I luminescence, 24 h; series mostly up to 45.8 µM; further: nearly all actives have a fitted effect of over 65% in size;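 on activity change, negative = inhibition: plate controls were vehicle for no effect and reference inhibitor for full effect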
How it was run: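 Immortalized human C25cl48 myoblasts with HiBit knocked into endogenous HLA-B*08:01 were stimulated with 4.0 ng/ml IFN-beta and exposed to compounds (11-point 1:3 titration, top 46 uM final) for 24 hrs at 37 C; HiBiT lytic luminescence measured.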

[2] = Primary qHTS for inhibitors of nuclear receptor binding SET domain protein 2 (NSD2) in an isogenic RCH-ACV NSD2 p.E1099K mutant (9B) (AID 1645876); conditions: RCH-ACV NSD2 E1099K (9B) viability, CellTiter-Glo, 72 h; series mostly up to 44.9 µM; further: nearly all actives have a fitted effect of over 70% in size; on activity change, negative = viability loss: on the % scale 0 is the no-effect control and ±100 the full control effect
[3] = Primary qHTS for inhibitors of nuclear receptor binding SET domain protein 2 (NSD2) in an RCH-ACV wild type WT cells (2C) (AID 1645877); conditions: RCH-ACV (leukaemia line) NSD2 WT (2C) viability, CellTiter-Glo, 72 h; series mostly up to 44.9 µM; further: nearly all actives have a fitted effect of over 70% in size; on activity change, negative = cell killing: on the % scale 0 is the no-effect control and ±100 the full control effect
[4] = molecular target: Glutathione peroxidase 1 (Homo sapiens) (UniProt P07203); test: Primary qHTS Assay for Inhibitors of Recombinant Selenoprotein Glutathione Peroxidase 1 (GPX1) (AID 1845191); conditions: recombinant GPX1, GR-coupled NADPH fluorescence, 15 min; series mostly up to 48.8 µM; further: nearly all actives have a fitted effect of over 65% in size
How it was run: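 10 nM GPX1 + cpd, 30 min RT; start w/ 1 mM GSH, 0.5 mM cumene hydroperoxide, 0.5 mM NADPH, 100 nM GR, 0.01% BSA; buffer 50 mM Tris-HCl pH 7.5, 2 mM EDTA, 150 mM NaCl; Fl 340/450, 0 & 15 min.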

[5] = molecular target: Phospholipid hydroperoxide glutathione peroxidase GPX4 (Homo sapiens) (UniProt P36969); test: Primary qHTS Assay for Inhibitors of Recombinant Selenoprotein Glutathione Peroxidase 4 (GPX4) (AID 1845192); conditions: recombinant GPX4, GR-coupled NADPH fluorescence, 15 min; series mostly up to 50 µM; further: nearly all actives have a fitted effect of over 65% in size; on activity change, negative = inhibition: on the % scale 0 is the no-effect control and ±100 the full control effect
How it was run: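 NADPH consumption, followed by fluorescence at 340/450 nm between 0 and 15 min, reports GPX4 activity via coupled glutathione reductase (100 nM). Enzyme 200 nM was pre-exposed to compound 30 min; 0.5 mM cumene hydroperoxide and 1 mM GSH served as substrates.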

[6] = qHTS drug screen for cell cycle checkpoint inhibitors in PARPi-resistant BRCA-mutant ovarian cancer cell lines. (AID 1963452; calls by dose curve); conditions: PEO1/OlaR viability, CellTiter-Glo luminescence, 96 h; for Z-AUC: stronger effect = lower value
How it was run: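 PEO1, PEO4 and PEO1/OlaR ovarian cancer cells, 600 per well, exposed 96 h at 37C to a dilution series. Viability read by CellTiter-Glo luminescence, normalized to DMSO and empty wells; activity summarized as Z-AUC.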

[7] = measured here: PEO1 parental Z-AUC
Potency means the concentration at half of the fitted maximal effect.

Sequence of Glutathione peroxidase 1 (Homo sapiens) (P07203 whole entry, looked up): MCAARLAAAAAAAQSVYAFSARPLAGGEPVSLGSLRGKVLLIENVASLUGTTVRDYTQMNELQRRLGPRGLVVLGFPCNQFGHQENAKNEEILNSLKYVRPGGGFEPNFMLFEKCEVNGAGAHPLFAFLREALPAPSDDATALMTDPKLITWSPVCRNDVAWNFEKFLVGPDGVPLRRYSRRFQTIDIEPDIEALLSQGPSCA
Sequence of Phospholipid hydroperoxide glutathione peroxidase GPX4 (Homo sapiens) (P36969 whole entry, looked up): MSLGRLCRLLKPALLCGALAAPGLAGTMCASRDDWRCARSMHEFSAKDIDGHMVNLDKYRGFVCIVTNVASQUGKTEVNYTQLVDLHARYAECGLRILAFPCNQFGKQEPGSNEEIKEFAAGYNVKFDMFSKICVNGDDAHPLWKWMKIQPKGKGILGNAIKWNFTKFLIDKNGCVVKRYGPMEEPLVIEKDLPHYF

SMILES | Potency [1] | Potency [2] | Potency [3] | Potency [4] | Potency [5] | Z-AUC [6] | Z-AUC [6, 7] | Z-AUC ([6]; measured here: PEO4 Z-AUC) | Potency [6] | activity change, negative = inhibition [1] | activity change, negative = viability loss [2] | activity change, negative = cell killing [3] | outcome [4] | activity change, negative = inhibition [5]
N[C@@H](CCC(=O)O)C(=O)N[C@@H](Cc1c[nH]c2ccccc12)C(=O)O (H-Glu-Trp-OH) | inactive | inactive | inactive | inactive | inactive | 1.08 (inactive) | 0.582 | 0.474 |  |  |  |  |  | 
CC1Cc2ccccc2N1C(=O)Cc1nc(N2CCOCC2)cc(=O)[nH]1 (stereo not given) | inactive | 5.25 µM (active) | 4.68 µM (active) | inactive | inactive | -1.34 (inactive) | -0.404 | -0.574 |  |  |  |  |  | 
C[C@]12CCC3=C4CCC(=O)C=C4CC[C@H]3[C@@H]1CC[C@@]2(O)CC#N | inactive | inactive | inactive | inactive | inactive | 1.33 (inactive) | 1.75 | 1.39 |  |  |  |  |  | 
CC(C)C[C@@H]1NC(=O)[C@@H](C(C)C)NC(=O)[C@@H]2CCCN2C(=O)[C@@H](CC(=O)O)NC(=O)[C@@H](Cc2c[nH]c3ccccc23)NC1=O (cyclo(L[dW][dD]P[dV])) | inactive | inactive | inactive | inactive | inactive | -0.319 (inactive) | 0.0618 | -0.23 |  |  |  |  |  | 
Cn1c(-c2ccccc2C(F)(F)F)nnc1C12CCC(c3noc(C4CC(F)(F)C4)n3)(CC1)CC2 | inactive | inactive | inactive | inactive | inactive | 1.42 (inactive) | 1.05 | 1.41 |  |  |  |  |  | 
CC1(C(=O)O)CCC2(C)CCC3(C)C(=CC(=O)C4C5(C)CCC(OC6OC(C(=O)O)C(O)C(O)C6OC6OC(C(=O)O)C(O)C(O)C6O)C(C)(C)C5CCC43C)C2C1 (stereo not given) | inactive | inactive | inactive | inactive | inactive | -0.447 (inactive) | 1.94 | 1.74 |  |  |  |  |  | 
COC(=O)[C@H]1[C@@H](O)[C@@]2(O)c3c(OC)cc(O[C@@H]4O[C@@H]([C@@H](O)CO)CO[C@H]4OC)cc3O[C@@]2(c2ccc(OC)cc2)[C@@H]1c1ccccc1 | inactive | 4.68 µM (active) | 2.95 µM (active) | inactive | inactive | 1.19 (inactive) | 0.913 | 0.648 |  |  |  |  |  | 
NC(CC1c2ccccc2Oc2ccccc21)(C(=O)O)C1CC1C(=O)O (stereo not given) | inactive | inactive | inactive | inactive | inactive | -0.154 (inactive) | 0.493 | 0.591 |  |  |  |  |  | 
C/C=C1\NC(=O)[C@H]2CSSCC/C=C\[C@H](CC(=O)N[C@H](C(C)C)C(=O)N2)OC(=O)[C@H](C(C)C)NC1=O | 0.0104 µM (active) | 0.0074 µM (active) | 0.0066 µM (active) | inactive |  |  | -3.43 | -3.56 | 0.0049 µM (active) |  |  |  |  | 
O=C1OC2(CCC(C(=O)Nc3ccn(-c4ccccc4F)n3)CC2)c2cnccc21 (stereo not given) | inactive | inactive | inactive | inactive | inactive | 0.0773 (inactive) | 0.881 | 0.97 |  |  |  |  |  | 
O=C(O)CC(C(=O)O)n1c(O)c(C2=c3cc(Br)ccc3=NC2=O)sc1=S (stereo not given) | inactive | inactive | inactive | 5.15 µM (active) | 10.1 µM (active) | 1.23 (inactive) | 0.91 | 1.08 |  |  |  |  |  | 
CN1CCN(C(=O)[C@H]2[C@@H](C(=O)O)[C@H]3CC[C@@H]2O3)CC1 |  |  |  |  |  | 0.39 (inactive) | 0.568 | 0.663 |  | -7.67% [at 8.44 µM] (inactive) | 9.83% [at 9.23 µM] (inactive) | 4.4% [at 9.23 µM] (inactive) | inactive [at 9.52 µM] | 3.36% [at 9.73 µM] (inactive)
O=C(/C=C/N1C[C@H]2C[C@@H]1CN2c1ccccn1)c1ccccc1O | inactive | inactive | inactive |  | inactive | 1.02 (inactive) | 0.925 | 0.836 |  |  |  |  |  | 
CCN1C(=O)CNc2ncc(-c3ccc(-c4ncn[nH]4)nc3C)nc21 | 2.94 µM (active) | 0.833 µM (active) | 0.742 µM (active) |  |  | 0.377 (inactive) | 0.759 | 0.275 |  |  |  |  |  | 
O=C(O)CCCCN(CCc1ccccc1OCc1ccc(CCc2ccccc2)cc1)Cc1ccc(C(=O)O)cc1 | inactive | inactive | inactive | inactive |  | 0.163 (inactive) | 0.492 | 0.773 |  |  |  |  |  | 
